# From PubChem BioAssay AID624483 (NMMLSC, 2012)
# About 11,000 (3.1%) of roughly 360,000 compounds were called active. Roughly 2% stayed inconclusive and do not appear here. Cut-off read from the data, not from the text of the source: active = fluorescence intensity above about 16000; inconclusive = no clear call, values can overlap the other calls; inactive = below that. This excerpt belongs to a sample that is enriched for actives.
# Assay: counter-screen for toxin protease inhibitors: compound fluorescence, primary screen, artefact control for toxin protease inhibitor project, biochemical, multiplex microsphere, HTS (AID 624483)
# Conditions: compound autofluorescence counterscreen, microsphere flow cytometry; hits give high values
row,SMILES,fluorescence intensity
1,CCOC(=O)c1c(CN2CCOCC2)n(-c2ccccc2)c2ccc(O)cc12,16500 (active)
2,CC1(C(=O)NS(=O)(=O)c2cccc(F)c2)CCN1C(=O)c1cccc2ccccc12 (configuration not stated),2920 (inactive)
3,CC1(C(=O)NS(=O)(=O)c2ccc3ccccc3c2)CCN1C(=O)C1(c2ccc(Cl)cc2)CCC1 (configuration not stated),3400 (inactive)
4,N#C/C(=C\c1cccnc1)C(=O)Nc1ccc(SC(F)F)cc1,3830 (inactive)
5,O=CNc1cc(-c2ccc(C(=O)N3CCOCC3)cc2)cn2c(-c3ccc(F)cc3)cnc12,4100 (inactive)
6,NC(Cc1ccc(F)cc1)c1csc(Nc2nncc3ccccc23)n1 (configuration not stated),3900 (inactive)
7,COc1cc(Cn2c3ccc(NC(=O)CC(C)c4ccccc4)cc3c(=O)n2C)ccc1F (configuration not stated),3950 (inactive)
8,COc1ccc(NS(=O)(=O)c2ccc(C(=O)Nc3c(C)n(C)n(-c4ccccc4)c3=O)cc2)cc1,2940 (inactive)
9,Cc1cc(/C=N/NC(N)=O)c(C)n1C1CCCCC1,5160 (inactive)
10,CC(=O)NC1CCN(CC(=O)Nc2nccs2)CC1,3460 (inactive)
11,C=CCn1c(SCc2c(C)noc2C)nc2sc3c(c2c1=O)CCC(C)C3 (configuration not stated),2390 (inactive)
12,Cc1csc(=O)n1CCC(=O)OCC(=O)NNC(=O)c1ccc(Br)cc1,3030 (inactive)
13,Nc1ccccc1SCc1cc([N+](=O)[O-])cc2c1OCOC2,22000 (active)
14,COC(=O)c1ccc(CNC(=O)c2ccc3oc(C(C)C)nc3c2)cc1,6320 (inactive)
15,Cc1cc(C)cc(OCc2nnc(SCC(=O)OC3CCCCC3)o2)c1,19000 (active)
16,COc1ccc(C(C)(NC(C)=O)c2nc(-c3ccc(S(C)(=O)=O)cc3)cs2)cc1 (configuration not stated),2940 (inactive)
17,OCc1nc(CO)n(Cc2ccccc2)n1,20000 (active)
18,CC(=O)c1cc2c(cc1N)OCO2,22400 (active)
19,CCOC(=O)C1=C(c2ccccc2)NC(=O)NC1c1cc(OCC)c(O)c([N+](=O)[O-])c1 (configuration not stated),3560 (inactive)
20,COc1ccc(S(=O)(=O)N2CCC(C(=O)N3CCCC3)CC2)cc1C,2980 (inactive)
21,CN(CC(=O)Nc1ccccc1Cl)C(=O)COc1cccc2c1OC(C)(C)C2,5770 (inactive)
22,O=C(c1cc(S(=O)(=O)N2CCOCC2)ccc1Cl)N1CCOCC1,5390 (inactive)
23,CCCc1nc2c([nH]1)C(c1cccnc1)C(C#N)=C(N)O2 (configuration not stated),7630 (inactive)

row,SMILES,fluorescence intensity
1,CCOc1cc(S(=O)(=O)NC2CC(C)(C)NC(C)(C)C2)ccc1F,4220 (inactive)
2,CC12c3ccccc3C(c3ccccc31)C1C(=O)N(Cc3cccnc3)C(=O)C12 (configuration not stated),10400 (inactive)
3,O=C(c1ccco1)N1CCN(C(=O)C2c3ccccc3Oc3ccccc32)CC1,10300 (inactive)
4,N#CCCN(C(=O)Nc1ccc(Cl)c(Cl)c1)C1CCCCC1,2920 (inactive)
5,COc1ccc(CC(N)c2csc(NC(=O)Cc3ccccc3)n2)cc1 (configuration not stated),3080 (inactive)
6,O=C(Nc1ccccc1)c1ccccc1Br,3570 (inactive)
7,C(=N/N1CCN(c2ccccc2)CC1)/c1cccs1,23100 (active)
8,Cc1cccc2cc(CN(C(=O)c3cccs3)c3ccccc3)c(=O)[nH]c12,2690 (inactive)
9,CCc1nc2oc3ccccc3c(=O)c2c(=O)n1Cc1ccc(OC)cc1,17100 (active)
10,O=C(COc1ccc(-c2ccccc2)cc1)NN=C1CCCC1,4340 (inactive)
11,O=C(Nc1nnc([C@H]2C[C@H](O)[C@@H](CO)O2)s1)c1cccc(Cl)c1,3090 (inactive)
12,Cc1cccc(-n2ncc(Cl)c(Cl)c2=O)c1,3990 (inactive)
13,Cc1ccc(C(=O)Nc2nnc(-c3ccncc3)s2)o1,20300 (active)
14,O=C(Nc1ccc(Cl)c(C(F)(F)F)c1)C1Cc2c(-c3ccccc3Oc3ccccc3)ccnc2O1 (configuration not stated),3930 (inactive)
15,COc1ccc(C=C2CCC3C(CCCC34OCCO4)C2=O)cc1 (configuration not stated),2890 (inactive)
16,CCN1CCN(C2CCCCC2NS(=O)(=O)c2ccc(Cl)cc2)CC1 (configuration not stated),5580 (inactive)
17,CCOc1ccc2c(c1)cc(CN(C(=O)CC)C1CCCCC1)c1nnnn12,3990 (inactive)
18,CCN(CC)C(=O)C1CCCN(Cc2cccc(Cl)c2)C1 (configuration not stated),2940 (inactive)
19,Cc1ccnc(SCCn2c(Br)nc3c2c(=O)[nH]c(=O)n3C)n1,2110 (inactive)
20,O=c1onc(-c2c(F)cccc2F)n1-c1ccccc1Cl,4210 (inactive)
21,O=C1NC[C@H](Cc2ccc(O)cc2)N(C[C@H]2CCCN2C[C@H](Cc2ccccc2)N2C[C@H](Cc3ccccc3)N(CCc3ccccc3)C(=O)C2=O)C1=O,5960 (inactive)
22,c1cnn(-c2cc(N3CCOCC3)ncn2)c1,17000 (active)
23,S=C1SCN(CCN2CCOCC2)CN1Cc1ccccc1,24500 (active)

row,SMILES,fluorescence intensity
1,COC(=O)C1C(=O)NCC1c1ccc(C)cc1 (configuration not stated),15900 (inactive)
2,CCC(C)C(CO)NC(=O)/C=C/[C@H]1O[C@@H](n2cnc3c(NC(=O)c4ccccc4)ncnc32)[C@H](O)[C@@H]1O (some centres not stated),4240 (inactive)
3,Nc1nc(SCCOc2ccccc2)n[nH]1,6950 (inactive)
4,CC(C)C(OC(=O)c1cccs1)C(=O)NC1CCCCC1 (configuration not stated),9640 (inactive)
5,Nc1nonc1-c1nc2ccccc2n1CCC(=O)O,23600 (active)
6,COc1ccc(NC(=O)c2oc3ccc(S(=O)(=O)N4CCOCC4)cc3c2C)cc1,4190 (inactive)
7,COCCNc1ncnc2c1ncn2[C@H]1CN(CCN2CCOCC2)C[C@@H](CO)O1,3590 (inactive)
8,COc1cccc(C(=O)NC(=O)Nc2nc(C)cc(C(F)(F)F)n2)c1,4900 (inactive)
9,CC(=O)Nc1cc(-c2ccccc2F)cn2c(-c3cccc(C(F)(F)F)c3)cnc12,3600 (inactive)
10,CC(C)OCCCNc1nc2c(c(=O)n(Cc3ccccc3F)c(=O)n2C)n1C,23400 (active)
11,O=C(O)c1ccccc1Cc1ccc(F)c2ccccc12,3460 (inactive)
12,CC(CC(=O)Nc1ccc(F)cc1F)S(=O)(=O)c1ccc2c(c1)NC(=O)CO2 (configuration not stated),6050 (inactive)
13,CC(=O)N(OCc1ccc(OC(C)C)c(Cl)c1)C(C)=O,4420 (inactive)
14,CCc1nc2c(OCc3ccc(F)c(F)c3)cccn2c1N(C)C(=O)c1ccco1,3900 (inactive)
15,O=C(Nc1ccc2c(c1)OCCO2)C1c2ccccc2OCC(=O)N1Cc1ccccn1 (configuration not stated),5110 (inactive)
16,CC(C)C[C@H]1CNC(=O)C(=O)N1C[C@@H]1CCCN1C[C@H](Cc1ccccc1)N1C[C@H](CC(C)C)N(CC2CCCCCC2)C(=O)C1=O,5660 (inactive)
17,COc1ccc(-c2coc3c(C(=O)NC(C)C)cccc23)c(C)c1,3850 (inactive)
18,O=C(Nc1ccc(N2CCOCC2)cc1)c1cccc(S(=O)(=O)N2CCOCC2)c1,2540 (inactive)
19,Cc1[nH]c2ccccc2c1C(=O)CN1CC(C)CC(C)C1 (configuration not stated),4370 (inactive)
20,COc1ccccc1NC(=O)C1=C(C)Nc2ncnn2C1c1ccc(C)o1 (configuration not stated),2690 (inactive)
21,Fc1ccc(N2N=C(c3cccs3)CC2c2ccco2)c(F)c1 (configuration not stated),20900 (active)
22,CCOC1=C2CN(S(=O)(=O)c3ccc(C)cc3)[C@H](c3cccs3)C[C@H]2[C@H]2C(=O)N(c3ccccc3)C(=O)[C@H]2C1,6240 (inactive)
23,COc1ccc(OCC(=O)OCCN(C)C)cc1,2140 (inactive)

row,SMILES,fluorescence intensity
1,O=C(N/N=C/c1sc(N2CCCCC2)nc1-c1cccs1)c1cccnc1,16400 (active)
2,CCCn1nc(C(=O)N2CCCc3ccccc32)c2ccccc2c1=O,4370 (inactive)
3,COC(=O)c1ccccc1Sc1c(/C=N/OCc2ccc(Cl)cc2)c(C(F)(F)F)nn1C,2910 (inactive)
4,O=C(c1ccc(Cl)cc1)c1ccc(OCC(O)CN2CCCCC2)cc1 (configuration not stated),4210 (inactive)
5,COc1ccc(NC(=O)CSc2nc(NS(=O)(=O)c3ccc(C)cc3)cc(=O)[nH]2)cc1,19100 (active)
6,Clc1ccc2c(c1)C1=C(C(c3ccncc3)O2)C(c2ccc(Br)cc2)n2ncnc2N1 (configuration not stated),16600 (active)
7,COc1cc(C2NC(=O)NC(c3ccccc3)=C2C(C)=O)c(Br)cc1OCC(N)=O (configuration not stated),3130 (inactive)
8,OC(c1ccccc1)C(CN1CCOCC1)c1ccccc1 (configuration not stated),4580 (inactive)
9,CC(C)(C)C(=O)CSc1nc2ccccc2o1,4330 (inactive)
10,CSc1ccc(/C=N/NC(=O)c2cccc(Cl)c2)cc1,2570 (inactive)
11,Cc1cccc(C)c1N1CCN(S(=O)(=O)N2CCOCC2)CC1,23800 (active)
12,COc1ccc(OC)c(C(=O)c2ccc(C(=O)O)cc2)c1,16800 (active)
13,Cc1ncc([N+](=O)[O-])n1CCOC(=O)c1ccc(Br)cc1,4830 (inactive)
14,O=C(NCc1ccc(F)cc1)c1cc(C2CCCCN2C(=O)C2CCCCC2)on1 (configuration not stated),3660 (inactive)
15,CN1OC[C@@H]2CN(C(=O)c3cccc4ccccc34)[C@H](c3ccc(N4CCCCC4)cc3)C[C@@H]21,11700 (inactive)
16,O=C1CCCC2=C1C(c1cccs1)n1nc(SCc3ccccc3)nc1N2 (configuration not stated),23700 (active)
17,O=C(N1CCCC1)C12CC3CC(C1)CC(C(=O)N1CCCC1)(C3)C2,2410 (inactive)
18,CC(Oc1ccc(Cl)cc1)C(=O)Nc1ncccn1 (configuration not stated),6780 (inactive)
19,Cc1cc(C)cc(NC(=O)CN2C(=O)c3ccccc3C2=O)c1,4110 (inactive)
20,CCOC(=O)N1CCN(C(=O)c2cnc3n(c2=O)CCS3)CC1,2800 (inactive)
21,O=C(/C=C/NNC(=O)c1cccc(Br)c1)c1ccccc1,3590 (inactive)
22,CCN(CC)CCNC(=O)c1ccc(NC(=O)c2cc(-c3ccncc3)nc3ccccc23)cc1,5900 (inactive)
23,CCCCCc1c(-c2ccc(OC)c(OC)c2)ncn1CCc1ccccc1OC,6300 (inactive)
